Test results as given in the supplement of paper PMC10849652.
About 8,800 targets were measured; listed, in parts, are those with a hit and a random draw of the rest. About 0.5% of all pairs of compound and target were hits. Values without a mark were called inactive.

Assays:
Test in all cases: log2 fold change, soluble protein after heating vs DMSO (PISA); higher = thermal stabilisation; K562 lysate, 10 uM; active = over 0.2 and 3.5 SD of the protein, either way, in both replicates (recomputed)
vemurafenib = compound: CCCS(=O)(=O)Nc1ccc(F)c(C(=O)c2c[nH]c3ncc(-c4ccc(Cl)cc4)cc23)c1F [vemurafenib]
Summary of the method: (§1)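 A 30 min treatment with 10 μM compound was applied to crude K562 extract at 1 mg/mL protein in PBS pH 7.4 with 1 mM MgCl2. Heating for 3 min spanned 48°C-58°C, after which aliquots were pooled, adjusted to 0.5% NP-40 at 4°C and spun at 21,000xg for 90 min. TMTpro 16plex LC-MS/MS of the supernatant, with channel sums equalised, gave values recorded as log-two fold change in thermal stability against solvent controls, from duplicates.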

[1] = compound: CCCS(=O)(=O)Nc1ccc(F)c(C(=O)c2c[nH]c3ncc(Cl)cc23)c1F
Summary of the method: as §1

barasertib = compound: CCN(CCCOc1ccc2c(Nc3cc(CC(=O)Nc4cccc(F)c4)[nH]n3)ncnc2c1)CCOP(=O)(O)O [barasertib]
Summary of the method: as §1

[2] = compound: CC[C@@H]1C(=O)N(C)c2cnc(Nc3ccc(C(=O)NC4CCN(C)CC4)cc3OC)nc2N1C1CCCC1
Summary of the method: as §1

volasertib = compound: CC[C@@H]1C(=O)N(C)c2cnc(Nc3ccc(C(=O)N[C@H]4CC[C@H](N5CCN(CC6CC6)CC5)CC4)cc3OC)nc2N1C(C)C [volasertib]
Summary of the method: as §1

[3] = compound: CCn1c(C(=O)N(C2CC2)C2CC2)cc2c3c(ncn3C)c(Nc3cc(C)n(C)n3)nc21
Summary of the method: as §1

[4] = compound: CCn1cc(-c2ccnc3[nH]c(-c4cccc(CN(C)C)c4)cc23)c(-c2ccc(NC(=O)N(C)C)cc2)n1
Summary of the method: as §1

[5] = compound: CN1CCC(CNc2ccc3ncc(-c4cccc(OC(F)(F)F)c4)n3n2)CC1
Summary of the method: as §1

saracatinib = compound: CN1CCN(CCOc2cc(OC3CCOCC3)c3c(Nc4c(Cl)ccc5c4OCO5)ncnc3c2)CC1 [saracatinib]
Summary of the method: as §1

sotrastaurin = compound: CN1CCN(c2nc(C3=C(c4c[nH]c5ccccc45)C(=O)NC3=O)c3ccccc3n2)CC1 [sotrastaurin]
Summary of the method: as §1

Chain of UniProt P60981 (P60981 whole entry, looked up): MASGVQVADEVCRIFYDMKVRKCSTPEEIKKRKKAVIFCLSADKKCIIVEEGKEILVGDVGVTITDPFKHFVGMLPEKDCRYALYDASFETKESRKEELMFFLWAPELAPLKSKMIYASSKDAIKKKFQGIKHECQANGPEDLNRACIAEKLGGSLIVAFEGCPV
Chain of UniProt Q10471 (Q10471 whole entry, looked up): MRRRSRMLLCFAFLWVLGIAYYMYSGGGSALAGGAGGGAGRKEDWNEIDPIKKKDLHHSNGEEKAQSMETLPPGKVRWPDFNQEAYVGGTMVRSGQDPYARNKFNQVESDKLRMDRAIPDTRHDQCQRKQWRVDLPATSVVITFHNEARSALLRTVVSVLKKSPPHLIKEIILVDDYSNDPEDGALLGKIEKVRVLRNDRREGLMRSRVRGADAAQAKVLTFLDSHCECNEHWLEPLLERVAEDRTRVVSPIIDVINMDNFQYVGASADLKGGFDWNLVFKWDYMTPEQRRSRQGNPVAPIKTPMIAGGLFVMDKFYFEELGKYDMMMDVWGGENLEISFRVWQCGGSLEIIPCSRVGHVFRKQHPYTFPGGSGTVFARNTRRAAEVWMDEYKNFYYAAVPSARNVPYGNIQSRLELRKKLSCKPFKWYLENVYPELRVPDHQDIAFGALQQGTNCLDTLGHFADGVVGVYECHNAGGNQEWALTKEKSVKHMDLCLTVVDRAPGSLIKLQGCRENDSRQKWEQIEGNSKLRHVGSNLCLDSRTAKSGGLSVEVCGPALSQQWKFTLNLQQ
Chain of UniProt Q13144 (Q13144 whole entry, looked up): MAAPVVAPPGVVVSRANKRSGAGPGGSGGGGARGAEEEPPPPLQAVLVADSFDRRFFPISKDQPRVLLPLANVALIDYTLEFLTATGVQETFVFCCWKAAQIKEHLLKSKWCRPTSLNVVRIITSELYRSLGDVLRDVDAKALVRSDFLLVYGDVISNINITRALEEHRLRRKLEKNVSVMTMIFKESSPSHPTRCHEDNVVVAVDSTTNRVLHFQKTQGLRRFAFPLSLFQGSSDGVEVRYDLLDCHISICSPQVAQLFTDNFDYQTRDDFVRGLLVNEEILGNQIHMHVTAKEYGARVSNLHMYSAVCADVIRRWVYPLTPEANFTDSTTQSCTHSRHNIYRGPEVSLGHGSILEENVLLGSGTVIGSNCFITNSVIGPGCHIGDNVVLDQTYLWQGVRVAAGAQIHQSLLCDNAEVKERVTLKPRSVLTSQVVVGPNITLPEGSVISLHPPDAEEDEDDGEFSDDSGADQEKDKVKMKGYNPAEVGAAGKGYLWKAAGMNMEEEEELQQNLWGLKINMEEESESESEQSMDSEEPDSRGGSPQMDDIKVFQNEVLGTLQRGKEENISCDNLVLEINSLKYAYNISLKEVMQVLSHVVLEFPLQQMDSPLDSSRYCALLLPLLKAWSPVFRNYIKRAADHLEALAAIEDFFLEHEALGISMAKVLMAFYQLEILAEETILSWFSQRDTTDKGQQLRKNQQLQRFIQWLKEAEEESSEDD
Chain of UniProt Q9BPY3 (Q9BPY3 whole entry, looked up): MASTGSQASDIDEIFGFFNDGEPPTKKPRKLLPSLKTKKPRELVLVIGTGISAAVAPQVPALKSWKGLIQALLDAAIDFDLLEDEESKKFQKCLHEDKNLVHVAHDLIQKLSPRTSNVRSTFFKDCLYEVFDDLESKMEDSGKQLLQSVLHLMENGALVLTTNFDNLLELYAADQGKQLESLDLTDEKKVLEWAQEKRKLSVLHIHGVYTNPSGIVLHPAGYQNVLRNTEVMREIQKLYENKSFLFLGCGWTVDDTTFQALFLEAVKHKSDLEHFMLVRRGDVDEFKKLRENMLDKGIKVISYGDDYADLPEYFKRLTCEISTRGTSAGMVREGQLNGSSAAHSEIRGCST
Chain of UniProt Q96F86 (Q96F86 whole entry, looked up): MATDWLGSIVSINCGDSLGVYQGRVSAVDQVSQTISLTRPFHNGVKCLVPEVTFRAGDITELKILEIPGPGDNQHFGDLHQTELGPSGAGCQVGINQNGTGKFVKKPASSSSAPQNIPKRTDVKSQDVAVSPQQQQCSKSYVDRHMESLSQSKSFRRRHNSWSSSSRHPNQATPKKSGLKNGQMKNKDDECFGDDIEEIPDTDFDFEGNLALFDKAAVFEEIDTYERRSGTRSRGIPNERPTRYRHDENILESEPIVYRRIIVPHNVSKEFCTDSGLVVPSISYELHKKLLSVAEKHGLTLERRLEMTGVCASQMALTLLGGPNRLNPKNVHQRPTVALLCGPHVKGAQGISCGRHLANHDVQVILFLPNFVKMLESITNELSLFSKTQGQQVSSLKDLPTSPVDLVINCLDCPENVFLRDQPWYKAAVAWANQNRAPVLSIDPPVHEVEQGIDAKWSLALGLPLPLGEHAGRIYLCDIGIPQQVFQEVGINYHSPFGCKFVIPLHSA
Chain of UniProt Q9Y5Q0 (Q9Y5Q0 whole entry, looked up): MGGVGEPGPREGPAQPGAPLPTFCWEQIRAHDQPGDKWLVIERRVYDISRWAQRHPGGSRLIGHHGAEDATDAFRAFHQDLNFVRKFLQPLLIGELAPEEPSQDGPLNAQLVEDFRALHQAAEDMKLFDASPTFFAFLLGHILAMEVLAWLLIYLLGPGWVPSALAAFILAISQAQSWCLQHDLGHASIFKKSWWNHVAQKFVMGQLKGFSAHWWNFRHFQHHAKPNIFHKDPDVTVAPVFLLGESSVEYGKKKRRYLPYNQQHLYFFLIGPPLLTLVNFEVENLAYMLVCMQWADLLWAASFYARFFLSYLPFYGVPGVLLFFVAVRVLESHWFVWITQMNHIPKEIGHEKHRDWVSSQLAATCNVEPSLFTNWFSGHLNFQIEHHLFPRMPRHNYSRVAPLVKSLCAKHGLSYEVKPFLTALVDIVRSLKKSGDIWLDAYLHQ
Chain of UniProt P06733 (P06733 whole entry, looked up): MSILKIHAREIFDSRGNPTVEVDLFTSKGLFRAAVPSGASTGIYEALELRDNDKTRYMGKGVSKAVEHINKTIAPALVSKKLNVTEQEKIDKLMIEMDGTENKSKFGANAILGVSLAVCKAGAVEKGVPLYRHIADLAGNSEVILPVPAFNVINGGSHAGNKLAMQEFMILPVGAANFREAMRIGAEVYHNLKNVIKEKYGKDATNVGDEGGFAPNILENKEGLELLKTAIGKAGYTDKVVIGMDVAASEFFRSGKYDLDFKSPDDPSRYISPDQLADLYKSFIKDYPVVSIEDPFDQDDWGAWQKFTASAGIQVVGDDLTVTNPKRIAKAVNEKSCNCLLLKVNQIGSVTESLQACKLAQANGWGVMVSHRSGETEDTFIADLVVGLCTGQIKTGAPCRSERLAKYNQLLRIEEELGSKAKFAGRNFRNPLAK
Chain of UniProt Q14318 (Q14318 whole entry, looked up): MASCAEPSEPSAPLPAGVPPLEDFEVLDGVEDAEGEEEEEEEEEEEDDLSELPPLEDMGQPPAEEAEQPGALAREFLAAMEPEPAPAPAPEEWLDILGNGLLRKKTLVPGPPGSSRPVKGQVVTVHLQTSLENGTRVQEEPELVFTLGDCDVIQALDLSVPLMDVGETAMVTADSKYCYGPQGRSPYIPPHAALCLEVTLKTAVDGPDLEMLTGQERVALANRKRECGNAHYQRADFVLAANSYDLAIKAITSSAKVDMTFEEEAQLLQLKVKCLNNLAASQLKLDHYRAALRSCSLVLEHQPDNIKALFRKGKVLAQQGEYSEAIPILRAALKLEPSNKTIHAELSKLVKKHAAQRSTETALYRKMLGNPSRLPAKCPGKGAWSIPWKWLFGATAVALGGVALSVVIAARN
Chain of UniProt Q5T0N5 (Q5T0N5 whole entry, looked up): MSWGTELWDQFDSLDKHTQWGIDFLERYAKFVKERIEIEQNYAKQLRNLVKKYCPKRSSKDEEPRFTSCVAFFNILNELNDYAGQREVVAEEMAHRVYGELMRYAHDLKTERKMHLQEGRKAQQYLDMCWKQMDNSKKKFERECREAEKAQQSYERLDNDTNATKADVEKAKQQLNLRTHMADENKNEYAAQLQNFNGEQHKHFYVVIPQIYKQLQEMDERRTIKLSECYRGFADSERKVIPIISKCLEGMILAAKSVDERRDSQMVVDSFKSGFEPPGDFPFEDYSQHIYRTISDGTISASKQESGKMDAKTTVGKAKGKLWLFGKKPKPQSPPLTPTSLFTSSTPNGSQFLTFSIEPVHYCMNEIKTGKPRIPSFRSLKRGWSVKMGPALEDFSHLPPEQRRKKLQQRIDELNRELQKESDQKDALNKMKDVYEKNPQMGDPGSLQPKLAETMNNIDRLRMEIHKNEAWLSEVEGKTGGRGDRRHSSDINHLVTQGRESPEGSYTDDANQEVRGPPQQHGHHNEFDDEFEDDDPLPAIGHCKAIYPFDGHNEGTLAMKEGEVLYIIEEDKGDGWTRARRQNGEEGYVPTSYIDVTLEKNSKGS
Chain of UniProt Q13011 (Q13011 whole entry, looked up): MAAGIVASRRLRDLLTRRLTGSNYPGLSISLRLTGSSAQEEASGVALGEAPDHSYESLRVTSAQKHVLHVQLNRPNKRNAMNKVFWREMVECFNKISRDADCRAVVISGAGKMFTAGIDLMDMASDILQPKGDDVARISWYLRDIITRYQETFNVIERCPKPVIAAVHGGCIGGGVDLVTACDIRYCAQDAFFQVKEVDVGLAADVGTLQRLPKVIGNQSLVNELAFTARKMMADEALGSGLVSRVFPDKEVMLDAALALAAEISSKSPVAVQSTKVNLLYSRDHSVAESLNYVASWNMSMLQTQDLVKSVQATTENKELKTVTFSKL
Chain of UniProt P54852 (P54852 whole entry, looked up): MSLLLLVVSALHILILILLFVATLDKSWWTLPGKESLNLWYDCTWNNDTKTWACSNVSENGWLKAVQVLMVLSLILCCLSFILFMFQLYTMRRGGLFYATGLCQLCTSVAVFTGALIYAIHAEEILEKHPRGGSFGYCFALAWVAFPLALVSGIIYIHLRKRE

| Target | log2 fold change (vemurafenib) | log2 fold change [1] | log2 fold change (barasertib) | log2 fold change [2] | log2 fold change (volasertib) | log2 fold change [3] | log2 fold change [4] | log2 fold change [5] | log2 fold change (saracatinib) | log2 fold change (sotrastaurin) |
| --- | --- | --- | --- | --- | --- | --- | --- | --- | --- | --- |
| EED, A0A5F9ZI63 | -0.019 | 0.034 | -0.029 | 0.005 | 0.015 | -0.012 | -0.047 | 0.049 | 0.026 | 0.031 |
| EDC3 (UniProt Q96F86) | -0.011 | 0.019 | -0.01 | 0.066 | -0.016 | -0.012 | -0.017 | -0.043 | 0.006 | 0.018 |
| FNBP1L (UniProt Q5T0N5) | 0.003 | 0.029 | 0.167 | -0.085 | -0.068 | -0.013 | -0.024 | -0.019 | -0.013 | 0.048 |
| FAM118B (UniProt Q9BPY3) | -0.06 | 0.03 | 0.004 | -0.014 | 0.001 | 0.022 | -0.03 | -0.027 | 0.004 | 0.048 |
| FYB1 isoform 3 (UniProt O15117) | -0.056 | -0.011 | -0.003 | 0.043 | -0.026 | -0.018 | 0.072 | -0.101 | 0.007 | 0.008 |
| ENO1 isoform 2 (UniProt P06733) | 0.02 | -0.005 | -0.09 | 0.073 | 0.004 | -0.021 | -0.263 | 0.269 (active) | 0.01 | 0.01 |
| GEMIN5 (UniProt Q8TEQ6) | 0.006 | 0.008 | 0.004 | -0.085 | -0.069 | 0.066 | -0.052 | -0.061 | 0.018 | 0.015 |
| EIF2B5 (UniProt Q13144) | -0.007 | 0.019 | 0.013 | -0.012 | -0.027 | 0.021 | -0.065 | -0.057 | 0.009 | 0.038 |
| ERI1 (UniProt Q8IV48) | 0.01 | 0.01 | 0.008 | -0.018 | -0.023 | -0.008 | 0.065 | -0.112 | -0.006 | 0.034 |
| EDC4 (UniProt Q6P2E9) | 0.053 | 0.004 | 0.026 | -0.013 | -0.015 | 0.015 | -0.055 | 0.001 | 0.011 | 0.011 |
| GALNT2 (UniProt Q10471) | 0.013 | 0.014 | 0.003 | -0.014 | 0.002 | 0.042 | 0.065 | 0.035 | -0.004 | 0.016 |
| G6PD isoform 2 (UniProt P11413) | 0.003 | 0.008 | -0.029 | -0.02 | -0.061 | 0.016 | 0.063 | -0.04 | 0.032 | -0.017 |
| EIF2D (UniProt P41214) | 0.041 | 0.024 | 0.017 | -0.074 | -0.052 | 0.001 | -0.02 | -0.071 | -0.002 | 0.026 |
| DSTN (UniProt P60981) | -0.006 | -0.002 | -0.005 | -0.015 | -0.013 | 0.015 | 0.025 | 0.035 | -0.005 | -0.011 |
| ETHE1 (UniProt O95571) | -0.018 | 0.022 | 0.076 | -0.013 | -0.017 | -0.007 | 0.044 | 0.003 | 0.001 | -0.004 |
| FIBP (UniProt O43427) | -0.011 | 0.041 | 0.105 | -0.236 (active) | -0.013 | -0.001 | -0.028 | -0.021 | 0.039 | 0.008 |
| EMP3 (UniProt P54852) | 0.022 | -0.002 | 0.005 | 0.066 | 0.124 | -0.112 | -0.967 (active) | 0.365 (active) | 0.049 | -0.029 |
| FKBP8 isoform 2 (UniProt Q14318) | -0.037 | -0.01 | 0.366 | -0.045 | 0.005 | -0.029 | 0.033 | -0.084 | -0.022 | 0.006 |
| FBXO30 (UniProt Q8TB52) | -0.065 | 0.02 | 0.015 | -0.026 | -0.042 | 0.009 | 0.208 | -0.115 | -0.015 | -0.013 |
| FXR1 (UniProt P51114) | -0.047 | 0.009 | 0.01 | -0.036 | -0.022 | 0.018 | -0.107 | 0.012 | -0.036 | -0.011 |
| ENO1, A0A2R8YEM5 | -0.03 | -0.017 | -0.056 | 0.008 | 0.004 | -0.04 | -0.44 (active) | 0.325 (active) | 0.031 | -0.011 |
| FADS3 (UniProt Q9Y5Q0) | 0.066 | 0.149 | 0 | 0.119 | -0.103 | 0.023 | -0.957 (active) | 0.343 | 0.152 | -0.057 |
| FMNL1 isoform 3 (UniProt O95466) | 0.022 | -0.008 | -0.002 | 0.028 | -0.088 | -0.035 | 0.026 | -0.032 | 0.007 | -0.006 |
| FLT4 (UniProt P35916) | -0.069 | -0.046 | -0.036 | -0.031 | -0.042 | 0.135 | 0.018 | 0.08 | -0.036 |  |
| FYCO1 isoform 4 (UniProt Q9BQS8) | 0.024 | 0.019 | 0.045 | 0.027 | -0.004 | 0.031 | -0.104 | 0.063 | 0.04 | 0 |
| EXOC1 (UniProt Q9NV70) | 0 | 0.027 | 0.051 | -0.106 | -0.03 | 0.082 | 0.053 | -0.119 | 0 | 0.02 |
| EXOC4 (UniProt Q96A65) | 0.079 | 0.01 | 0.055 | -0.06 | -0.055 | 0.025 | 0.022 | -0.079 | 0.006 | 0.018 |
| FAM118A (UniProt Q9NWS6) | -0.013 | 0.011 | 0.018 | -0.017 | -0.009 | -0.031 | -0.135 | 0.077 | 0.063 | 0.025 |
| ECH1 (UniProt Q13011) | -0.003 | -0.025 | -0.008 | -0.019 | 0.041 | -0.007 | -0.07 | 0.348 (active) | -0.047 | 0.608 (active) |
| GEMIN2 (UniProt O14893) | 0.061 | -0.017 | 0.052 | 0.033 | 0.009 | 0.011 | -0.052 | 0.029 | 0.025 | -0.045 |
